These results are taken from PubChem BioAssay (NCATS).

Structures are written as SMILES. Inconclusive results are not listed. Active and inactive are the calls of the source. Calls come from the whole dose curve; as a rule, active = well fitted curve in the direction sought with a large enough effect; inconclusive = small, poorly fitted or top-dose-only effect, or another doubt; inactive = no such curve, though single readings can be large; an effect the other way counts as inactive or inconclusive.

Assay [1] in a line: Quantitative High-Throughput drug screen in 47 multiple myeloma cell lines against the NCATS MIPE library collection: ARD_JJKsccE7 cell viability assay (AID 1918929). Put shortly: (§1)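 qHTS of the MIPE 4.0 collection: 500 myeloma cells/well, 48 h drug exposure at 37C in 5% CO2, then CellTiter-Glo for 5 min at room temperature before luminescence reading.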
The nature of assay [2]: Quantitative High-Throughput drug screen in 47 multiple myeloma cell lines against the NCATS MIPE library collection: Karpas620_DSMZ cell viability assay (AID 1918959). Note: nearly all actives have a fitted effect of over 30% in size. Put shortly:
(§2)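 Myeloma cells (500 per well) were exposed to MIPE 4.0 compounds by pin transfer and incubated 48 hours at 37C, 5% CO2. Viability was read as ATP by CellTiter-Glo luminescence, normalised to DMSO (100%) and media-only (0%) wells.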

Assay [3] in a line: Quantitative High-Throughput drug screen in 47 multiple myeloma cell lines against the NCATS MIPE library collection: KMM1_JCRB cell viability assay (AID 1918960). Note: nearly all actives have a fitted effect of over 30% in size. The procedure, abridged: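 Cell viability inhibition in this qHTS is measured via ATP content (CellTiter-Glo) after 48 h drug exposure at 37 °C. Wells hold 500 cells; DMSO-treated wells define 100% and medium-only wells 0%.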

The nature of assay [4]: Quantitative High-Throughput drug screen in 47 multiple myeloma cell lines against the NCATS MIPE library collection: KHM11_PLB cell viability assay (AID 1918962). Note: nearly all actives have a fitted effect of over 35% in size. The procedure, abridged: as §2
The nature of assay [5]: Quantitative High-Throughput drug screen in 47 multiple myeloma cell lines against the NCATS MIPE library collection: JIM3_ECACC cell viability assay (AID 1918963; note: nearly all actives have a fitted effect of over 35% in size). The procedure, abridged: as §2
Assay [6] can be described thus: Quantitative High-Throughput drug screen in 47 multiple myeloma cell lines against the NCATS MIPE library collection: JIM1_ECACC cell viability assay (AID 1918964). The procedure, abridged: as §1
Assay [7] is described as follows: Quantitative High-Throughput drug screen in 47 multiple myeloma cell lines against the NCATS MIPE library collection: INA6_PLB cell viability assay (AID 1918965; note: nearly all actives have a fitted effect of over 55% in size). The procedure, abridged: (§3)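 CellTiter-Glo ATP luminescence gave viability after 48 h compound treatment at 37C of 500 multiple myeloma cells per well. Normalisation used DMSO-only wells as 100% and media-only wells as 0% viability; primary qHTS of approved and investigational drugs.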

Assay [8] in a line: Quantitative High-Throughput drug screen in 47 multiple myeloma cell lines against the NCATS MIPE library collection: H1112_PLB cell viability assay (AID 1918967; note: nearly all actives have a fitted effect of over 30% in size). Put shortly:
as §1

A short description of assay [9]: Quantitative High-Throughput drug screen in 47 multiple myeloma cell lines against the NCATS MIPE library collection: Karpas25_ECACC cell viability assay (AID 1918968; note: nearly all actives have a fitted effect of over 35% in size). The procedure, abridged:
as §1

The nature of assay [10]: Quantitative High-Throughput drug screen in 47 multiple myeloma cell lines against the NCATS MIPE library collection: KMS12BM_JCRB cell viability assay (AID 1918971). Note: nearly all actives have a fitted effect of over 35% in size. The procedure, abridged:
(§4)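 Luminescent ATP measurement with CellTiter-Glo gives viability, scaled between DMSO-only wells (100%) and media-only wells (0%). Cells, 500 per well, faced library compounds for 48 hours at 37C.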

A short description of assay [11]: Quantitative High-Throughput drug screen in 47 multiple myeloma cell lines against the NCATS MIPE library collection: KMS20_JCRB cell viability assay (AID 1918973). Note: nearly all actives have a fitted effect of over 45% in size. The procedure, abridged: as §1
Assay [12] in a line: Quantitative High-Throughput drug screen in 47 multiple myeloma cell lines against the NCATS MIPE library collection: KMS26_JCRB cell viability assay (AID 1918975). Note: nearly all actives have a fitted effect of over 45% in size. The procedure, abridged:
as §4

Assay [13] can be described thus: Quantitative High-Throughput drug screen in 47 multiple myeloma cell lines against the NCATS MIPE library collection: MOLP8_DSMZ cell viability assay (AID 1918977). Note: nearly all actives have a fitted effect of over 45% in size. The procedure, abridged:
(§5)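 ATP-based CellTiter-Glo luminescence after 48 h drug exposure (37 °C, 5% CO2) of 500 myeloma cells per well. DMSO-only wells set 100% viability, media-only wells 0%; MIPE 4.0 library added by pin tool.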

Assay [14] can be described thus: Quantitative High-Throughput drug screen in 47 multiple myeloma cell lines against the NCATS MIPE library collection: KMS27_JCRB cell viability assay (AID 1918970). Note: nearly all actives have a fitted effect of over 30% in size. The procedure, abridged:
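KMS27_JCRB myeloma cells, 500 per well, exposed 48 h at 37 C, 5% CO2 to MIPE 4.0 compounds. Viability from ATP by CellTiter-Glo luminescence, normalized to DMSO (100%) and medium-only (0%) wells.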

Assay [15] can be described thus: Quantitative High-Throughput drug screen in 47 multiple myeloma cell lines against the NCATS MIPE library collection: KMS12PE_JCRB cell viability assay (AID 1918972). For viability: series mostly up to about 46 µM. Note: nearly all actives have a fitted effect of over 30% in size. Put shortly:
as §3

A short description of assay [16]: Quantitative High-Throughput drug screen in 47 multiple myeloma cell lines against the NCATS MIPE library collection: NCIH929_DSMZ cell viability assay (AID 1918978). Note: nearly all actives have a fitted effect of over 35% in size. The procedure, abridged: as §5
Assay [17] can be described thus: Quantitative High-Throughput drug screen in 47 multiple myeloma cell lines against the NCATS MIPE library collection: MMM1_PLB cell viability assay (AID 1918976). Note: nearly all actives have a fitted effect of over 35% in size. The procedure, abridged:
as §5
Potency is the fitted concentration of half-maximal effect.

Regarding `CC(=O)Nc1ccc([C@H](C)C(=O)Nc2ncc(C(C)C)s2)cc1`, the Potency is 1.18 µM (active) in [1]; 2.35 µM (active) in assay [2]; 5.26 µM (active) in [3]; 4.69 µM (active) in assay [4]; 7.43 µM (active) in [5]; 1.66 µM (active) in [6]. In addition, the Potency is 4.18 µM (active) in assay [7]; 4.18 µM (active) in assay [8]; 1.05 µM (active) in assay [9]; 2.35 µM (active) in assay [10]; 3.32 µM (active) in [11]; 1.32 µM (active) in [12]. Also, the Potency in assay [13] is 3.32 µM (active).

As to `O=C(CCc1ccc(O)cc1)c1c(O)cc(O)cc1O[C@@H]1O[C@H](CO)[C@H](O)[C@H](O)[C@H]1O`, the Potency entry in assay [1], in assay [2], in assay [3], in assay [5], in [8] and in assay [14] was “inactive” each time. For the same molecule, the Potency result in [10], in assay [15], in assay [11], in assay [12] and in [16] was “inactive” each time.

For the molecule `COCCCCC(=NOCCN)c1ccc(C(F)(F)F)cc1`, the Potency result in assay [1], in assay [2], in assay [3], in [5] and in assay [15] was “inactive” throughout.

Take `CC(=O)N(C)C1(c2ccccc2)CCN(CCC[C@]2(c3ccc(Cl)c(Cl)c3)CCCN(C(=O)c3ccccc3)C2)CC1`: the Potency was 20.9 µM (active) in [1]; 16.6 µM (active) in assay [2]; 14.8 µM (active) in assay [3]; 16.6 µM (active) in assay [4]; 20.9 µM (active) in [5]; 10.5 µM (active) in [7]. Further, the Potency in assay [8] was 20.9 µM (active); in assay [9], 16.6 µM (active); in assay [14] it was 23.5 µM (active); in [10], 20.9 µM (active); in assay [15], 7.43 µM (active); in assay [11], 4.69 µM (active). Besides, the Potency in assay [12] was 20.9 µM (active); in [17], 20.9 µM (active); in [13] it was 23.5 µM (active); in [16], 11.8 µM (active).

Consider `CC[C@H]1OC(=O)[C@H](C)[C@@H](O[C@H]2C[C@@](C)(OC)[C@@H](O)[C@H](C)O2)[C@H](C)[C@@H](O[C@@H]2O[C@H](C)C[C@H](N(C)C)[C@@H]2O)[C@](C)(O)C[C@@H](C)CN(C)[C@H](C)[C@@H](O)[C@]1(C)O`, for which the Potency result in assay [1], in [2], in assay [3], in [5], in [8] and in assay [9] was “inactive” throughout. In addition, the Potency entry in assay [10], in assay [15], in [12] and in assay [16] was “inactive” in each case.

Take `COc1cc2c(cc1OC)CN(CCc1ccc(NC(=O)c3cc(OC)c(OC)cc3NC(=O)c3cnc4ccccc4c3)cc1)CC2`: the Potency entry in [1], in assay [2], in assay [3], in [14], in [15] and in [13] was “inactive” in each case. Further, the Potency in assay [4] was 20.9 µM (active); in [5], 23.5 µM (active); in [9], 8.33 µM (active); in assay [10], 10.5 µM (active); in assay [17] it was 2.35 µM (active).

On to `N#CC(=C(N)Sc1ccccc1N)C(C#N)=C(N)Sc1ccccc1N`, for which the Potency is 20.9 µM (active) in assay [1]; 16.6 µM (active) in assay [2]; 18.7 µM (active) in assay [3]; 0.662 µM (active) in [4]; 18.7 µM (active) in [5]; 16.6 µM (active) in assay [6]. Also, the Potency in assay [7] was 16.6 µM (active); in assay [14], 18.7 µM (active); in assay [15] it was 23.5 µM (active); in [12], 1.32 µM (active); in assay [16], 14.8 µM (active).

In the case of `C[C@]12CCC3c4ccc(O)cc4CCC3C1CCC2=O` (stereo partly drawn), the Potency entry in assay [1], in assay [2], in [3], in assay [4], in assay [8] and in assay [14] was “inactive” throughout. Further, the Potency result in assay [15] and in [16] was “inactive” in each case. In addition, the figures for the Potency in assay [10], in [12] and in [13] were 20.9 µM (active), 3.32 µM (active) and 20.9 µM (active), respectively.
